Compounds with a hit are over-represented: about 11% of the library has one in this group of screens.
JMJD2A Tudor: blocks the human JMJD2A Tudor domain. AlphaScreen JMJD2A-Tudor / H3K4me3 peptide binding. AID 504339. hit rate 4.4% among 390,000. O75164. Potency, µM (titrated, usually from 114 µM), for the others: at the highest dose activity change, negative = inhibition, usual class: inhibitors; also: % is scaled to controls: 0 for no effect and ±100 for the full control effect; nearly all actives have a fitted effect of over 50% in size
Target sequence (O75164 whole entry, looked up, the tested form may be a part): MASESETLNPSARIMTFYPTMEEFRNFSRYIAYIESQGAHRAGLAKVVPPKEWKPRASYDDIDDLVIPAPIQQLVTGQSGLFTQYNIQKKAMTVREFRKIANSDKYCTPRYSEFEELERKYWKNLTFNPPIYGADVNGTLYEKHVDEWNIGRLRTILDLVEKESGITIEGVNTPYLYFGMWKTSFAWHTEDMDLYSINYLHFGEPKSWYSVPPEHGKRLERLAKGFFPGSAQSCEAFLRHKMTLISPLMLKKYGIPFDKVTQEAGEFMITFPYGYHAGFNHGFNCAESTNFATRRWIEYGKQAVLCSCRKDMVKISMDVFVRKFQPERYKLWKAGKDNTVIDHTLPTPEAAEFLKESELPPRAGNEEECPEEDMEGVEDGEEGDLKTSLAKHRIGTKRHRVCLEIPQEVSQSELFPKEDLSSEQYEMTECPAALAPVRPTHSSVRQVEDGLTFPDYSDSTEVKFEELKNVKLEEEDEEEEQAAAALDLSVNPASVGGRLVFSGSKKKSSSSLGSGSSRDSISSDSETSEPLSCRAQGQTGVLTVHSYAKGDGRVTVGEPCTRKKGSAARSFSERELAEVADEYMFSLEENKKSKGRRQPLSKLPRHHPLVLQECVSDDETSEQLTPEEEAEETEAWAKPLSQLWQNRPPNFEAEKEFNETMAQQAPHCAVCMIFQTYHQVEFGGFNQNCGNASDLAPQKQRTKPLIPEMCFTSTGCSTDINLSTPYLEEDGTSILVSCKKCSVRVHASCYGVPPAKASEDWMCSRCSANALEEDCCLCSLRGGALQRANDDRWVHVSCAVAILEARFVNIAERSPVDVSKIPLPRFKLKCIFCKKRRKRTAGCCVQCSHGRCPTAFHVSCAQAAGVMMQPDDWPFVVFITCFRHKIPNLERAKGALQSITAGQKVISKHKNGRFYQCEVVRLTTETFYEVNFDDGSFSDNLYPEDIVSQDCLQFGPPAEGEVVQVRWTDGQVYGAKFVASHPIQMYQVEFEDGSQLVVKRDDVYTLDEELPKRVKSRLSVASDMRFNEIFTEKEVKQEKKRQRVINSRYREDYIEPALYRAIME
HP1b chromo inh: HP1-beta chromodomain-methylated histone interaction inhibition. hit rate 0.56% among 390,000. AlphaScreen HP1-beta / biotin-H3K9me3 peptide binding. AID 540317. Potency, µM (top dose mostly 114 µM), for inactives: top-dose activity change, negative = inhibition, most hits filed as inhibitors; also: nearly all actives have a fitted effect of over 70% in size
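Compound inhibition of the preformed complex between 50 nM HP1-beta and 50 nM biotinylated H3K9me3 peptide was read by AlphaScreen. Buffer was PBS pH 7.4 with 0.01% Tween-20. Incubations ran 30 min at room temperature, with 10 ug/mL donor/acceptor beads.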
BAZ2B inh: blocks human BAZ2B | Q9UIF8 | AlphaScreen BAZ2B-H3K14Ac peptide displacement | Potency, µM (titrated, usually from 114 µM), inactives show at the top dose activity change, negative = inhibition, hits mostly inhibitors | hit rate 4.4% among 360,000 | AID 504333; also: % is scaled to controls: 0 for no effect and ±100 for the full control effect; nearly all actives have a fitted effect of over 60% in size
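Multi-concentration screen (max 110 uM) measuring displacement of acetylated histone H3 peptide from BAZ2B by AlphaScreen, using 50 nM protein, 50 nM peptide and 10 ug/mL streptavidin donor plus Ni-chelate acceptor beads.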
G9a inh: blocks human histone lysine methyltransferase G9a; hit rate 8.8% among 350,000; Potency, µM (top dose mostly 102 µM), without a hit: top-dose activity, negative = inhibition, hits mostly inhibitors; Q96KQ7; AID 504332; G9a H3K9 monomethylation, AlphaScreen, 2 h; also: % is scaled to controls: 0 for no effect and ±100 for the full control effect; nearly all actives have a fitted effect of over 75% in size
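Enzyme 20 nM + cpd, 15 min RT; add b-H3K9 pep 500 nM / SAM 20 uM; 2 h RT; anti-H3K9me1 Ab 0.5 ug/mL + SA donor / anti-rabbit acceptor beads 20 ug/mL each, 10 min; AlphaScreen read.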
L3MBTL1 inh: L3MBTL1 (human) inhibition; Potency, µM (doses to about 57.1 µM), for inactives: at the top dose activity, negative = inhibition, hits mostly inhibitors; Q9Y468; hit rate 0.66% among 230,000; AlphaScreen L3MBTL1–H3K9me1 peptide binding; also: % is scaled to controls: 0 for no effect and ±100 for the full control effect; nearly all actives have a fitted effect of over 60% in size
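Read-out is AlphaScreen signal from streptavidin donor and nickel chelate acceptor beads (10 ug/mL final each) bridging L3MBTL1 (50 nM) and biotinylated K9-monomethylated H3(1-15) peptide (75 nM), after 30 min compound exposure at room temperature.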
* = called active by the depositor; ? = inconclusive; . = no result given; ! = not confirmed by another sample; [ ] = remark or other dose. Calls follow the shape of the dose curve; as a rule, active = well fitted inhibition curve with a large enough effect; inconclusive = small, poorly fitted or top-dose-only effect; inactive = no such curve, though single readings can be large or run the other way. Potency is read from the fitted curve at half-maximal effect.

SMILES	JMJD2A Tudor	HP1b chromo inh	BAZ2B inh	G9a inh	L3MBTL1 inh
Cn1ccnc1SCC(=O)c1cc2ccccc2o1	?	-31%	?	40µM*	-1%
CCCCC(=O)NC(c1ccc(N(C)C)cc1)c1ccc2cccnc2c1O (stereo not drawn)	18µM*	?	20µM*	40µM*	?
CC1(C)CCC(C)(C)NC(=S)N1	1%	27%	0%	9%[59 µM]	4%
CC(=O)Nc1ccc(NC(=O)C(C)OC(=O)c2cccc(S(=O)(=O)N3CCCCC3)c2)cc1 (stereo not drawn)	-8%	23%	-11%	?	.
CCc1ccc(OCC(=O)N/N=C2\CC(=O)c3ccccc32)cc1	.	.	-29%	13µM*	.
Cc1cccc(NC(=O)CCS(=O)(=O)c2ccc3c(c2)n(C)c(=O)c(=O)n3C)c1C	9%	42%	33%	45%[59 µM]	.
NS(=O)(=O)c1ccc(NC(=O)c2csnn2)cc1	89µM*	?	-16%	22µM*	.
O=c1c(-c2ccc(F)c(F)c2)nc2cncnc2n1C1CC1	.	.	.	5%[0.501 µM]	.
CN1CCC2(CC1)N=C(c1ccc(F)cc1)C(=S)N2C(=O)c1ccc(C(C)(C)C)cc1	32µM*	32µM*	35µM*	10µM*	-5%
COc1cccc2c1cc1c(=O)n(CC(=O)N3CCN(c4ccc(Cl)cc4)CC3)nc(C)n12	-13%	50%	31%	35%[59 µM]	.
CCOc1ccccc1C(=O)Nc1ccc(S(=O)(=O)Nc2onc(C)c2C)cc1	-8%	24%	-2%	-6%[59 µM]	.
CCOC(=O)COc1ccc(F)cc1C(=O)c1ccn2nc(-c3ccc(Cl)cc3)cc2n1	-9%	30%	-5%	0%[59 µM]	.
Cc1csc(CNc2ncnc3ccc(-c4cccc(Cl)c4)cc23)c1	-20%	33%	-37%	10%[12.7 µM]	-6%
O=C(CN1CCCCCCC1)N/N=C/c1ccc([N+](=O)[O-])o1	18µM*	?	50µM*	32µM*	?
CCCOc1ccc(/C(O)=C2\C(=O)C(=O)N(CCCN(C)C)C23C(=O)N(C)c2ccccc23)cc1 (stereo not drawn)	.	.	-38%	45µM*	0%
BrC(=C\c1ccccc1)/C=N/n1cnnc1	-7%	22%	-3%	16%	-15%
Cc1ccc(S(=O)(=O)N/N=C\c2ccc(C)o2)cc1	?	5%	50µM*	?	?
CCCOc1cccc(-c2cc(-c3n[nH]c(=S)n3CC)c3ccccc3n2)c1	?	-29%	?	-1%[0.0925 µM]	-5%
O=C(c1ccco1)N1CCN(Cc2nnnn2C2CCCCC2)CC1	-11%	49%	32%	11%[59 µM]	.
Cc1cc(C)c(Cn2c3ccccc3c3cnn(CC(=O)NC4CCC(C)CC4)c(=O)c32)c(C)c1 (stereo not drawn)	-16%	23%	5%	15%[59 µM]	.
CCOC(=O)C1=C(C)Nc2nc(SCC)nn2C1c1ccc(OC)cc1 (stereo not drawn)	12%[57.1 µM]	14%	4%	25%[12.7 µM]	.
CCC(C)NC(=O)C1CCN(S(=O)(=O)c2ccc(-n3cnnn3)cc2)CC1 (stereo not drawn)	-10%	4%	2%	14%	.
Cc1ccc(C2(C)NC(=O)N(CC(=O)Nc3ccc(Cl)c(S(=O)(=O)N4CCCCC4)c3)C2=O)cc1 (stereo not drawn)	-27%	16%	-2%	40µM*	-9%
COc1cc([N+](=O)[O-])ccc1NC(=O)Nc1cccnc1	-14%	38%	-20%	33%	.
COc1ccccc1CCNC(=O)C(=O)NCC(c1cccnc1)N1CCN(c2ccccc2)CC1 (stereo not drawn)	-2%	19%	1%	4%[59 µM]	.
SMILES	JMJD2A Tudor	HP1b chromo inh	BAZ2B inh	G9a inh	L3MBTL1 inh
S=C(c1ccc(-c2ccccc2)cc1)N1CCOCC1	-25%	-11%	-1%	40µM*	-3%
COc1ccc(CCNC(=O)CCCn2c(=O)c3ccccc3n(Cc3c(C)cc(C)cc3C)c2=O)cc1OC	-9%	24%	4%	-2%[59 µM]	.
CNC(=O)c1nc(C)n(-c2ccc(Cl)cc2Cl)n1	10µM*	-11%	-5%	4%	-7%
COc1cccc(-n2c(Cc3cc(=O)[nH]c(=O)[nH]3)nnc2SCc2cccnc2)c1	-3%	70%	15%	50µM*	0%
Cc1ccc(S(=O)(=O)c2nnn3c2nc(NCc2cccs2)c2sccc23)cc1C	-26%	6%	-29%	0%[59 µM]	.
COc1cc(/C=C(\C#N)C(=O)Nc2ccc(C)cc2)ccc1OCc1cc(=O)n2nc(C)sc2n1	-14%	28%	-1%	5%[59 µM]	.
COC(CC(=O)NNC(=S)Nc1ccc(Cl)cc1)OC	-17%	30%	19%	1%	?
Cc1ccc(CCNC(=O)CS(=O)Cc2nc(-c3cccs3)oc2C)cc1 (stereo not drawn)	-17%	36%	-19%	?	-8%
Cc1ccc(-c2nc3sc(CCNS(=O)(=O)c4cc(F)ccc4F)c(C)n3n2)cc1	-10%	41%	3%	3%[59 µM]	.
O=C1/C(=C\c2cc([N+](=O)[O-])ccc2O)SC(=S)N1Cc1ccc(Cl)cc1	35µM*	-22%	25µM*	20µM*	.
CC(NC(=O)Cn1cc(C(=O)C2CC2)c2ccccc21)c1ccccc1 (stereo not drawn)	79µM*	-5%	9%	16%[59 µM]	-1%
COc1cc(/C=N/Nc2snc(SC)c2C#N)ccc1O	-6%	30%	-19%	?	1%
Cc1c(C(=O)Nc2ccc(F)c(Cl)c2)sc2nc3n(c(=O)c12)CCC3	-12%	40%	-13%	-1%[59 µM]	.
OCc1ccc2c(c1)c(-c1ccc3c(c1)OCCO3)c(-c1ccccc1)n2-c1ccccc1	45µM*	-17%	?	-3%[0.501 µM]	-28%
CN1CCc2c(sc3nc(NN)n(-c4ccc(Cl)cc4)c(=O)c23)C1	?	3%	?	45µM*	.
CCOC(=O)c1c(/N=C/N(C)C)sc(/C=N/Nc2ccccc2)c1-c1ccccc1Cl	?	11%	-7%	40µM*	0%
Cc1ccc(S(=O)(=O)N2CCN(CCC#N)CC2)cc1	3.5µM*	45µM*	20µM*	7.1µM*	?
CCc1ccc2c(c1)c(N=NC1=NC(=O)CS1)c(O)n2C	-33%	-9%	?	13µM*	-5%
COc1ccc(-c2cn(Cc3ccc(C(=O)NCc4ccc(C)cc4)cc3)c(C(C)N)n2)cc1 (stereo not drawn)	?	-2%	?	4%[2.33 µM]	-4%
Cc1ccc(N2CCN(C(=O)N3CCCC3)CC2)cc1C	-16%	16%	-2%	-21%	.
O=C(CCC1N=C2c3ccccc3N=C(SCc3ccc(Cl)cc3)N2C1=O)N1CCN(c2ccccc2)CC1 (stereo not drawn)	-24%	13%	-25%	6%[59 µM]	.
COc1cc2nc(N3CCN(C(=O)OCc4ccccc4)C(C(=O)NC(C)(C)C)C3)nc(N)c2cc1OC (stereo not drawn)	.	.	.	5.6µM*!	.
CN(C)c1ccc(N=Nc2ccc(S(=O)(=O)O)cc2)c2ccccc12	35µM*	?	10µM*	11µM*	.
OC[C@H](O)[C@H](O)[C@@H](O)[C@@H](O)[C@@H]1SC(c2ccccc2)=NN1c1ccccc1	?	8%	-28%	11µM*	-25%
COc1ccc(OC)c(Nc2nc(NCc3ccco3)nc(N)c2[N+](=O)[O-])c1	-12%	3%	-1%	.	.

High-throughput results: PubChem, National Center for Advancing Translational Sciences (NCATS)
